Data as given in PubChem BioAssay AID2283220 (EPA ToxCast).
Results filed as inconclusive are left out. Activity calls are given as the source filed them. The calls were made as follows: active = hit-call score of the fitted dose curve at least 0.9, where 1 is the maximum; inconclusive = response in the unintended direction; inactive = score below 0.9.

Molecular target: human Serum/Glucocorticoid Regulated Kinase 1 (SGK1), SGK1 (gene 6446) (UniProt O00141)
Assay: NVS_ENZ_hSGK1: NovaScreen (NVS) Enzymatic Assay for human Serum/Glucocorticoid Regulated Kinase 1 (SGK1)
Procedure: NVS_ENZ_hSGK1 is a biochemical, single-readout assay that uses extracted gene-proteins in a cell-free assay. Measurements were taken 1 hour after chemical dosing in a 96-well plate.NVS_ENZ_hSGK1 is one of one assay component(s) measured or calculated from the NVS_ENZ_hSGK1 assay. It is designed to make measurements of enzyme activity, a form of enzyme reporter, as detected with fluorescence intensity signals by Fluorescence and electrophoretic mobility shift technology.Data from the assay component NVS_ENZ_hSGK1 was analyzed into 1 assay endpoint. This assay endpoint, NVS_ENZ_hSGK1, was analyzed in the positive analysis fitting direction relative to DMSO as the negative control and baseline of activity. Using a type of enzyme reporter, loss-of-signal activity can be used to understand changes in the enzymatic activity as they relate to the gene SGK1. Furthermore, this assay endpoint can be referred to as a primary readout, because this assay has produced […] where this one serves a enzymatic activity function. To generalize the intended target to other relatable targets, this assay endpoint is annotated to the kinase intended target family, where the subfamily is serine/threonine kinase.
Binding assays used specific radioligands (tritiated, iodinated) with non-radioactive competitive displacement ligands in agonist or antagonist protocols (as indicated) and various reference compounds and inhibitors to titrate specific binding to receptors and transporters. Most enzyme assays (CYPs, kinases, phosphatases, proteases, HDACs) used recombinant protein and specific substrates (fluorescence mostly, some colorimetric and radioactive) and inhibitors, followed by a biochemical separation of substrate and product. All assays for the biochemical HTS were initially run in duplicate at a single concentration (10 uM for CYP450 assays and 25 uM for all others). […]

Chain of human Serum/Glucocorticoid Regulated Kinase 1 (SGK1), SGK1 (gene 6446) (O00141 whole entry, looked up): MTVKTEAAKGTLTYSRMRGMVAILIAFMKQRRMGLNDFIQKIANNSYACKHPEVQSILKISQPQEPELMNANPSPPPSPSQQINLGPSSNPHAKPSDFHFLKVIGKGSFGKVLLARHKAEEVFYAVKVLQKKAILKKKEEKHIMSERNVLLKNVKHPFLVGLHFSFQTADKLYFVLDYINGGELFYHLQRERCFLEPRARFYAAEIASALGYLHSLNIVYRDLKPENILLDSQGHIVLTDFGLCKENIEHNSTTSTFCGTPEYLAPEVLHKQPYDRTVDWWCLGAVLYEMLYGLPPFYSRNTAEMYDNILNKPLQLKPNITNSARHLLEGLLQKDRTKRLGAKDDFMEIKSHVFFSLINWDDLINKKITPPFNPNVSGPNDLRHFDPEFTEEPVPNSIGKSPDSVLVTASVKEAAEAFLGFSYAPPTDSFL

SMILES	outcome	AC50
N#CSCSc1nc2ccccc2s1	inactive	
O=C(Nc1ccc([N+](=O)[O-])cc1Cl)c1cc(Cl)ccc1O	inactive	
S=C([S-])NCCNC(=S)[S-].[Mn+2]		10.6 µM (active)
